# Pf growth 96h = Primary qHTS for delayed death inhibitors of the malarial parasite plastid, 96 hour incubation. AID 504834, 2011. P. falciparum luciferase reporter growth, 96 h. Potency, µM (doses to about 28.7 µM), without a hit: at the highest dose activity change, negative = inhibition, most hits filed as inhibitors. 320,000 compounds, 6.9% hits; active = well fitted inhibition curve with a large enough effect; inconclusive = small, poorly fitted or top-dose-only effect, or another doubt; inactive = no such curve, though single readings can be large or run the other way; also: % is scaled to controls: 0 for no effect and ±100 for the full control effect
#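 Compounds incubated with erythrocytes infected by luciferase-expressing P. falciparum (2% hematocrit, 0.05% parasitemia final) for 96 hours, 37 C in 5% CO2. Growth inhibition scored as decreased luciferase luminescence.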
# Pf growth 48h = Primary qHTS for delayed death inhibitors of the malarial parasite plastid, 48 hour incubation. P. falciparum luciferase growth in erythrocytes, 48 h. Potency, µM (highest dose often 28.7 µM), for the others: at the highest dose activity change, negative = inhibition, usual class: inhibitors. 310,000 compounds, 5.9% hits. AID 504832, 2011; active = well fitted inhibition curve with a large enough effect; inconclusive = small, poorly fitted or top-dose-only effect, or another doubt; inactive = no such curve, though single readings can be large or run the other way; also: % is scaled to controls: 0 for no effect and ±100 for the full control effect
#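 Luciferase-expressing parasites in RBCs, 2% Hct / 0.1% parasitemia final; RPMI 1640 + 0.5% Albumax; 37 C, 5% CO2, one generation; luminescence read-out, lower signal = inhibition.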
# NS1 function inh = qHTS Assay for Inhibitors of Influenza NS1 Protein Function | Potency, µM (titrated, usually from 46.1 µM), inactives show at the top dose activity, positive = more growth | 270,000 compounds, 0.4% hits; also: actives are rising curves; nearly all actives have a fitted effect of over 50% in size
#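 Compounds were scored for reversing the slow growth caused by influenza A NS1 in S. cerevisiae, measured by optical density at 600 nm. Assay medium contained 2% galactose at pH 6.0; NS1-free yeast of the same strain were the positive control.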
# SARS PLP yeast = qHTS of Yeast-based Assay for SARS-CoV PLP | AID 485353, 2010 | S. cerevisiae expressing SARS-CoV PLpro, growth rescue | Potency, µM (series often up to 32.9 µM), inactives show at the top dose activity, positive = growth rescue, most hits filed as activators | 330,000 compounds, 0.19% hits; also: 0% is about no effect; nearly all actives have a fitted effect of over 55% in size
# An asterisk follows results filed as active; u = inconclusive; x = not tested or not shown. A selection: hits, their analogues and other compounds. The true share with any hit is near 10%. Unless noted, calls follow the shape of the full dose curve. Potency is read from the fitted curve at half-maximal effect.
SMILES,Pf growth 96h,Pf growth 48h,NS1 function inh,SARS PLP yeast
CCN(CC)CCN(C(=O)C1=COCCO1)c1nc2c(OC)ccc(OC)c2s1,-21%,u,-4%,-3%
Cc1ccc(-c2noc(CCC(=O)NCCCN3CCN(c4cccc(Cl)c4)CC3)n2)cc1,41%,9.3µM*,-65%,1%
CCOC(=O)c1ccc(N2CCN(c3ccccc3F)CC2)c(NC(=O)Nc2ccccc2)c1,u,13µM*,u,29%
COc1ccc(OC)c(CN2CCN(C(=O)c3cc(S(=O)(=O)Nc4ccccc4OC)ccc3C)CC2)c1,3.3µM*,u,-22%,0%
CC(=O)N1c2ccccc2C(=O)OC1c1cccnc1 (configuration not stated),33%,u,2%,13%
COc1ccc(-c2c(C(C)=O)c(C)nc3sc4c(c23)NC(c2ccccc2)NC4=O)cc1 (configuration not stated),u,-5%,14%,3%
N#CC1(NC(=O)CN2CCc3ccccc3C2)CCCC1,-11%,7%,x,2%
CC(=O)N1CCOc2ccc(S(=O)(=O)NCCc3cccc(C)c3)cc21,10µM*,21%,-14%,-4%
O=C(CSc1nc(-c2ccccc2Cl)ns1)Nc1ccc2c(c1)OCO2,u,1.2µM*,-2%,-22%
CC(C)[C@H](NC(=O)N1CC(=O)Nc2ccccc21)C(=O)N[C@@H](Cc1ccccc1)C(=O)O,-1%,0%,-5%,1%
Cc1ccc(CNC(=O)Nc2ccccc2)n1C,59%,59%,-3%,-1%
Cn1nccc1C(=O)OCC(=O)Nc1ccccc1Cl,u,3%,2%,5%
O=C1COc2ccc(-c3csc(NCC4CCCO4)n3)cc2N1 (configuration not stated),15µM*,x,9%,2%
Fc1ccc(/C=N/Nc2nc3ccccc3[nH]2)cc1F,0.52µM*,0.66µM*,x,-7%
CCN(CC(=O)Nc1ccc(S(=O)(=O)N2CCOCC2)cc1)Cc1ccccc1,u,u,x,6%
N#C/C(=C\c1cn(CCOc2ccccc2)c2ccccc12)C(=O)NCC1CCCO1 (configuration not stated),u,9.3µM*,20%,-5%
CCC(C)NC(=O)C1CCC(CNS(=O)(=O)c2cccc3nsnc23)CC1 (configuration not stated),-9%,-1%,3%,5%
CCCn1cc(CN2CCCC(C(=O)c3cccc(OC(C)C)c3)C2)c(C)n1 (configuration not stated),16%,u,3%,-1%
COc1ccc(NC(C)=O)cc1NC(=O)C1CCCN1C(=O)c1cccs1 (configuration not stated),-3%,-28%,x,-3%
O=C(O)CCn1cc(/C=C2\SC(=S)NC2=O)c(-c2ccccc2)n1,2%,3%,x,0%
Cc1ccc(-n2nc3c(c2NC(=O)c2ccc4c(c2)OCO4)CS(=O)(=O)C3)c(C)c1,12µM*,-2%,0%,4%
Nc1c(Cl)ncnc1N/N=C/c1ccccn1,2.9µM*,2.1µM*,-33%,x
CCN(CC)CCCNc1nc2ccccc2c2nc(-c3ccncc3)nn12,4.1µM*,6.6µM*,2%,1%
Cc1ccc(C(C)NC(=S)NC2CCCCC2)cc1C (configuration not stated),10µM*,10µM*,-83%,-5%
COc1cccc(CN2CCN(Cc3ccc(C)o3)CC2CCO)c1 (configuration not stated),13µM*,0%,1%,1%
SMILES,Pf growth 96h,Pf growth 48h,NS1 function inh,SARS PLP yeast
Cc1nn2c(c1-c1ccc(Cl)cc1)N=C(c1ccco1)CC2c1ccccc1 (configuration not stated),17µM*,u,6%,-14%
CCOC(=O)N1CCN(c2cccc(C)c2C)CC1,-17%,4%,-7%,-34%
CCc1cccc(C)c1NC(=S)NCCc1c(C)[nH]c2ccc(C)cc12,15µM*,u,28%,28%
O=S(=O)(Nc1ccc(-c2csc(-c3ccccc3)n2)cc1)c1ccccc1,0.66µM*,16%,7%,-69%
CCOC(=O)C1(c2ccccc2)CCN(CCC(=O)Nc2ccc(F)cc2)CC1,9.3µM*,13µM*,x,2%
O=c1n(Cc2ccccc2Cl)nc2n1-c1ccccc1SC2,50%,45%,-2%,-2%
COc1ccc(C(C(=O)NC2CCCC2)N(C(=O)c2snc(-c3ccc(F)cc3)c2N)c2ccc(OC)cc2)cc1 (configuration not stated),5.2µM*,u,2%,1%
CCc1nnc(NS(=O)(=O)c2ccc(N=CC3=C(O)CC(C)(C)CC3=O)cc2)s1,u,7%,x,2%
COC(=O)[C@@]1(Cc2ccc(OC)cc2)[C@@H]2C(=CC(=O)[C@H]2CC(=O)C(=O)N2CCCC2)CN1C(=O)c1ccccc1,u,10µM*,-16%,-5%
COC(=O)c1ccc(NC(=O)c2cn(-c3ccccc3)nc2-c2ccncc2)cc1,u,12µM*,8%,0%
O=C(Nc1ccc2c(c1)CCC2)c1ncoc1-c1ccccc1F,14%,39%,2%,1%
CC(=O)c1c(C)[nH]c(C(=O)OCC(=O)N2CCN(S(=O)(=O)c3ccc(C)cc3)CC2)c1C,13µM*,u,x,-1%
COc1ccc(CN(C)CC(=O)Nc2ccccc2C(F)(F)F)cc1,-23%,2%,x,5%
CCC(=O)NC(NC(=S)Nc1ccc(S(N)(=O)=O)cc1)C(Cl)(Cl)Cl (configuration not stated),2.1µM*,-6%,21%,-3%
Cc1cccc(CC(=O)Nc2ccc(C(=O)N3CCOCC3)cc2)c1,2.3µM*,8%,5%,1%
COC(=O)C(Cc1ccccc1)NC(=O)C(N)CC(=O)O (configuration not stated),0%,0%,x,x
O=C(Nc1nc(-c2ccccn2)cs1)c1ccc(F)c(S(=O)(=O)N2CCOCC2)c1,0.83µM*,1.5µM*,x,1%
COc1ccc(Cl)cc1NC(=O)CN(C)CC(=O)Nc1c(C)n(C)n(-c2ccccc2)c1=O,0%,-17%,x,-10%
CCOc1ccc(S(=O)(=O)Nc2cc(SCC(=O)O)c(O)c3ccccc23)cc1,1.9µM*,10µM*,-103%,-32%
CC(=O)c1sc(NC(=O)c2oc3ccc(F)cc3c2C)nc1C,411%,398%,x,5%
Cc1ccnc(SCC(=O)N2CCc3ccccc32)n1,290%,77%,-5%,1%
O=C(c1cn(-c2ccccc2)nc1-c1cccs1)N1CCN(c2ccc(F)cc2)CC1,9.3µM*,u,u,-8%

# From PubChem
